Reference: the supplement of paper PMC10338343
± gives the standard deviation.

The sequences below were run on MILI (PIWIL2) piRISC loaded with L1MC piRNA (26 nt) (assay: pre-steady-state target cleavage rate (min^-1); guide: L1MC piRNA 5'p-UAACUAAAUACUAUGCAAGCUGUAGG; MIWI and MILI are mouse PIWI proteins and EfPiwi is from a freshwater sponge; tags in brackets are library labels; higher = faster piRNA-guided slicing of the target). Details: auxiliary factor: 500 nM mouse GTSF1.
Procedure, shortened: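 A transcribed, DNA-blocked target RNA library (0.1 nM) and 1 nM active affinity-purified piRISC bearing one synthetic guide were incubated in HEPES–potassium acetate buffer at 33 °C for 0–8 or 0–960 min, either with or without 500 nM GTSF1 partner protein. Uncleaved targets were sequenced, normalised to depth and to weakly complementary targets, and pooled over three trials, with k3 capped at 0.0001 min^-1. The pre-steady-state cleavage rate was derived with a burst-and-steady-state fit.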

Row | Sequence | pre-steady-state target cleavage rate
1 | UCCUGGAACAGCAACCAUAGUAUUUAGAAA | 0.018 ± 0.0072
2 | UCCUGGUACAGCUUGCAUAGUUUUUAGAAA | 0.0221 ± 0.011
3 | UCCUGGAUGUCGAUGCAUAGUAUUCUAGUUA | 0.115 ± 0.023
4 | UCCUGGAUGUGCUUGCAUAGUAUUUUGUAA | 0.00939 ± 0.0045
5 | UCCUGGAUGUGCUUCCAUAGUAUUUAGUUA | 0.0271 ± 0.0077
6 | UCCUGGAUGUGCUUGCAUAGUAAAAAGUUA | 0.0196 ± 0.0079
7 | UCCUGGAUGUCCAUGCAUAGUAUUUUGUUA | 0.00776 ± 0.0045
8 | UCCUCCUACAGCUUCGUUAGUAUUUAGAAA | 0.0202 ± 0.0065
9 | UCCUGGAUGUCCUUGCAUUCUAUUUAGUUA | 0.00856 ± 0.0043
10 | UCCUGGAACAGCUUGCAUAGUAAUAAGUUA | 0.103 ± 0.018
11 | UCCUGGAUGAGCUUGCAUAGUAUAUUGUUA | 0.0743 ± 0.017
12 | UCCUGGUACAGCUUCGAUAGUAUUUAGAAA | 0.0453 ± 0.014
13 | UCCUGGAACACGUUGCAUAGUAUUUAGAAA | 0.187 ± 0.034
14 | UCCUGGAUGUCGAAGCAUAGUAUUUAGAUUA | 0.00757 ± 0.0041
15 | UCCUGGAACAGCUUGCUUAGUAUUUACAAA | 0.105 ± 0.026
16 | UCCUCCUACAGCUUGCUAUGUAUUUUCAAA | 0.006 ± 0.0037
17 | UCCUGGAUGUCCUUGCCAUAGUAUUUAGUUA | 0.00783 ± 0.0048
18 | UCCUCCUACAGCUUGCAUCAGUAUUUAGUUA | 0.0234 ± 0.0093
19 | UCCUGGAACAGCUUGCAUAGAUAUUAGUUA | 0.0112 ± 0.0053
20 | UCCUGGAUCAGCUUGGUUAGUAUUUACAAA | 0.00756 ± 0.0052
21 | UCCUGCUACAGCUUCGAUAGUAUUUAGAAA | 0.0541 ± 0.017
22 | UCCUGGAUCAGCUUGCAUAGAAUUUUGUUA | 0.038 ± 0.012
23 | UCCUGGAUGUCGAACCAUAGUAUUAUCAAA [g7:g15:cont:t1A] | < 0.0001
24 | UCCUGGAUGUCGAUACAUAGUAUUUAGUUA | 0.0231 ± 0.0046
